# Results reported in PubChem BioAssay AID1251 (SRMLSC, 2008).
# About 720 (0.36%) of roughly 200,000 compounds were called active. No stated cut-off is given here; in the data, active means inhibition above about 30%; inactive means the rest, inconclusive results apart. The sample as a whole holds a higher share of actives than the screen did.
# Assay: antivirals against arbovirus infection, primary screen, cell-based, full library, 10K replicate subset (AID 1251)
# [1] = arbovirus infection cell-based antiviral screen, at 10 µM, stronger effect = higher value
# [2] = arbovirus infection cell-based antiviral screen; at 10 µM; stronger effect = higher value
# [3] = arbovirus infection cell-based antiviral screen; measured here: 10K subset replicate screen; at 10 µM; stronger effect = higher value
smiles,measurement,setting,value
O=C(O)c1ccc2c(c1)C(=O)N(NC(=O)c1ccc(O)cc1)C2=O,inhibition,[1],-2.03% (inactive)
CCC(=O)N1CCN=C1SCc1ccc(F)cc1,inhibition,[1],-3.24% (inactive)
O=C(c1ccco1)N1CCN=C1SCc1cccc(Cl)c1,inhibition,[2],5.96% (inactive)
same,inhibition,[3],0.055%
O=C(C1CC1)N1CCN=C1SCc1ccc(Cl)cc1,inhibition,[1],55.7% (active)
C/C(=N\NC(=O)CCn1nc(C)cc1C)C(C)(C)C,inhibition,[1],-5.42% (inactive)
CCCN(C(=O)CSc1nnnn1C)c1c(N)n(Cc2ccccc2)c(=O)[nH]c1=O,inhibition,[1],21.9% (inactive)
COc1ccc(C2=CC(c3cccc(OC)c3)n3nnnc3N2)cc1 (stereo not given),inhibition,[1],11.1% (inactive)
COc1ccc(C2C=C(c3ccc(Br)cc3)Nc3nc(NS(C)(=O)=O)nn32)cc1 (stereo not given),inhibition,[1],61.9% (active)
Brc1ccc(C2=CC(c3ccco3)n3ncnc3N2)cc1 (stereo not given),inhibition,[1],12.4% (inactive)
CC1(C)CC(=O)CC2(C1)NCC(c1ccccc1Cl)c1c2[nH]c2ccccc12 (stereo not given),inhibition,[1],-27.8% (inactive)
COc1cccc(Nc2nnc(SCC(=O)N3CC(C)OC(C)C3)s2)c1 (stereo not given),inhibition,[1],2.66% (inactive)
CCOC(=O)c1csc(NC(=O)Nc2cccc(OC)c2)n1,inhibition,[1],6.16% (inactive)
COc1cccc(NC(=O)Nc2nnc(N3CCCCC3C)s2)c1 (stereo not given),inhibition,[2],37.5% (active)
same,inhibition,[3],24.8%
NC(N)=Nc1nc2ccc(Br)cc2c(=O)[nH]1,inhibition,[1],-2.82% (inactive)
CCOc1ccc(C(=O)Nc2cccc(SC)c2)cc1,inhibition,[1],4.43% (inactive)
Cc1ccc(C2=C/C(=C\c3cccnc3)C(=O)O2)cc1,inhibition,[1],-1.53% (inactive)
O=C(Nc1ccc2c(c1)CCC2)c1cccc(S(=O)(=O)Nc2ccccc2Cl)c1,inhibition,[1],-3.02% (inactive)
C=CCn1c(SCC(=O)Nc2nc3ccccc3s2)nnc1-c1ccccc1O,inhibition,[1],47.3% (active)
C=CCn1c(SCC(=O)NCc2ccccc2)nnc1-c1cc(Br)ccc1O,inhibition,[1],8.76% (inactive)
Cn1nnnc1SCC(=O)Nc1nc2ccccc2s1,inhibition,[1],0.23% (inactive)
CCOc1c(Cl)cc(/C=N/O)cc1OC,inhibition,[1],11% (inactive)
CCOc1cc(/C=C(/C#N)c2ccc(Cl)cc2)cc(Cl)c1OCC(=O)O,inhibition,[1],51.7% (active)
CCOC(=O)CN/C=C(\C#N)c1ccc(F)cc1,inhibition,[1],-0.71% (inactive)
S=c1[nH]nc(/C=C/c2ccccc2)o1,inhibition,[1],-0.67% (inactive)
CCn1c(/C=C/c2ccc([N+](=O)[O-])o2)nc2ccccc2c1=O,inhibition,[1],-31.9% (inactive)
O=c1oc(/C=C/c2ccccc2)nc2ccccc12,inhibition,[1],44.9% (active)
CC(C)(C)NC(=O)c1cccc(NC(=O)Cc2ccc(Br)cc2)c1,inhibition,[1],17.2% (inactive)
Cc1ccccc1NC(=S)N(CCCN1CCOCC1)Cc1cccs1,inhibition,[1],7.45% (inactive)
CCCc1cc(=O)[nH]c(SCC(=O)OCc2ccccc2)n1,inhibition,[1],0.37% (inactive)
CCCc1cc(=O)[nH]c(SCc2ccc(C#N)cc2)n1,inhibition,[1],42% (active)
CCCc1cc(=O)[nH]c(SCc2cc(=O)oc3c(C)c(C)ccc23)n1,inhibition,[1],5.14% (inactive)
CN1CCN(S(=O)(=O)c2cccc(C(=O)O)c2)CC1,inhibition,[1],-0.22% (inactive)
CC(=O)n1cc([C@@H]2C=C(C(=O)N3CCN(Cc4ccc5c(c4)OCO5)CC3)O[C@H](OCc3ccc(CO)cc3)C2)c2ccccc21,inhibition,[1],-8.36% (inactive)
COc1ccc(C)cc1NC(=O)c1ccc(-c2ccc(C(C)=O)cc2)o1,inhibition,[1],-5.64% (inactive)
Cc1cccc(CSc2nnc(NC(=O)CSc3nnc(C)s3)s2)c1,inhibition,[1],31.4% (active)
Cc1nnc(SCC(=O)NCc2ccccc2)s1,inhibition,[2],-3.33% (inactive)
same,inhibition,[3],3.33%
Cc1cccc(NC(=O)CSc2nnc(NC(=O)CN3CCOCC3)s2)c1,inhibition,[1],4.51% (inactive)
Cc1ccc(Cl)c(NC(=O)CN2CCN(C=O)CC2)c1,inhibition,[1],5.23% (inactive)
CCOC(=O)N1CCN(C(=O)Cn2cnc3ccccc3c2=O)CC1,inhibition,[1],4.88% (inactive)
CCc1ccc(/C=C2\SC(N3CCOCC3)=NC2=O)cc1,inhibition,[1],-6.68% (inactive)
Cc1ccc(-c2cc(C(F)(F)F)n3ncc(C(=O)N4CCCCC4c4cccnc4)c3n2)cc1 (stereo not given),inhibition,[1],-9.25% (inactive)
CC(C)(C)C(=O)NCCCNc1ccc([N+](=O)[O-])cc1,inhibition,[1],1.95% (inactive)
CCCn1c(N)c(C(=O)CSc2nc3ccccc3c(=O)n2-c2ccc(OC)cc2)c(=O)[nH]c1=O,inhibition,[1],30.7% (active)
Cc1cc2ccccc2n1CCC(=O)O,inhibition,[1],4.57% (inactive)
COc1ccc2cc(CCl)c(Cl)nc2c1,inhibition,[1],-7.11% (inactive)
C=CCn1nc(-c2ccccc2)c2c(C)onc2c1=O,inhibition,[1],4.65% (inactive)
CC(=O)NC(NC(=S)Nc1c(C)n(C)n(-c2ccccc2)c1=O)C(Cl)(Cl)Cl (stereo not given),inhibition,[1],7.15% (inactive)
CCn1c(COc2c(C)cccc2C)nnc1SCc1nc2ccccc2c(=O)[nH]1,inhibition,[1],0.34% (inactive)
CCN(C(=O)COC(=O)c1cc(S(=O)(=O)N2CCc3ccccc32)ccc1OC)C1CCS(=O)(=O)C1 (stereo not given),inhibition,[1],7.54% (inactive)
Cc1ccc(C(=O)N/C(=C\c2ccco2)C(=O)N2CCSCC2)cc1C,inhibition,[1],4.17% (inactive)
O=C(COc1ccccc1Cl)Nc1ccc(C(=O)c2ccc(C(=O)O)cc2)cc1,inhibition,[1],1.44% (inactive)
C/C(=N\N=C(N)N)c1ccc(Cl)cc1,inhibition,[1],-24.2% (inactive)
CCOc1cc(CNCc2ccccn2)ccc1OCC(=O)NC(C)(C)C,inhibition,[1],-2.89% (inactive)
CN(C)CCCNC(=O)/C=C/c1ccc(OCc2c(F)cccc2Cl)cc1,inhibition,[1],-27.3% (inactive)
COc1ccccc1N1CCN(Cc2ccc(OC)c3ccccc23)CC1,inhibition,[1],31.9% (active)
Cc1cc(=O)[nH]c(SCC(N)=O)c1C#N,inhibition,[1],4.32% (inactive)
Cc1cc(C(=O)NNC(=O)CCC2CCCCC2)c(C)o1,inhibition,[1],-2.2% (inactive)
CC(=O)N1CCN(S(=O)(=O)c2c(F)cc(F)c(Cl)c2F)CC1,inhibition,[1],6.03% (inactive)
COc1ccccc1C(=O)Nn1c(-c2cccs2)nc2ccccc2c1=O,inhibition,[1],-3.21% (inactive)
Cc1ccc(N2C(=O)C(CC(=O)Nc3cccc(F)c3)N(CCc3ccncc3)C2=O)cc1 (stereo not given),inhibition,[1],7.79% (inactive)
CCOc1cc(NC(=S)NCCCN(C)C)c(OCC)cc1NC(=O)C1CC1,inhibition,[1],5.58% (inactive)
C/C(CCc1ccccc1)=N\NC(=O)c1ccc(CN2CCOCC2)cc1,inhibition,[1],-3.19% (inactive)
CCCn1c(N)c(C(=O)CSc2nnc(-c3cccnc3)n2-c2ccc(C)cc2C)c(=O)[nH]c1=O,inhibition,[1],6.05% (inactive)
COC(=O)c1ccc(NC(=O)c2cc(Cl)ccc2OC)cc1,inhibition,[1],-17.6% (inactive)
CCn1c(CSCc2c(Cl)cccc2Cl)n[nH]c1=S,inhibition,[1],10.9% (inactive)
CCOC(=O)c1oc2ccccc2c1NC(=O)c1cccs1,inhibition,[1],-1.76% (inactive)
O=C(c1ccncc1)N1CCN(c2ccc3ccccc3n2)CC1,inhibition,[1],5.37% (inactive)
Cc1ccc(N(CCC(=O)O)S(=O)(=O)c2cccc(C(F)(F)F)c2)cc1,inhibition,[1],5.45% (inactive)
COCC(C)NCc1cc(Br)ccc1OC (stereo not given),inhibition,[1],5.99% (inactive)
CCN(CC)CCNC(=O)c1ccc(NC(=O)c2c(F)cccc2Cl)cc1,inhibition,[1],-4.69% (inactive)
CCOC(=O)c1sc(=S)n2c1[nH]c(=O)c1ccc(C(=O)OC)cc12,inhibition,[1],32.4% (active)
CCSc1nnc(NC(=O)c2ccc(C)cc2)s1,inhibition,[1],33.2% (active)
COCCn1c(C)cc(C(=O)CSc2nc3ccccc3c(=O)n2C(C)COC)c1C (stereo not given),inhibition,[1],8.78% (inactive)
CCOc1ccc(Br)cc1S(=O)(=O)Nc1cccc(S(=O)(=O)N(CC)CC)c1,inhibition,[1],2.51% (inactive)
COc1ccc(N2C(=O)C(CC(=O)Nc3ccccc3)N(Cc3ccc(OC)c(OC)c3)C2=O)cc1 (stereo not given),inhibition,[1],0.98% (inactive)
CCCCCOc1ccc(CSC2=NCCN2)cc1[N+](=O)[O-],inhibition,[1],-7.5% (inactive)
O=c1nc(N/N=C/c2ccco2)cn[nH]1,inhibition,[1],-4.7% (inactive)
CCNC(=S)N1CCN(c2ncccn2)CC1,inhibition,[1],-0.7% (inactive)
COc1ccccc1N1CCN(CCCCOc2ccc(F)cc2)CC1,inhibition,[1],13.4% (inactive)
O=C(COC(=O)C12CC3CC(CC(O)(C3)C1)C2)NC12CC3CC(CC(C3)C1)C2,inhibition,[1],5.43% (inactive)
Cc1cc(C)c(NC(=O)c2oc3ccccc3c2COc2ccccc2)c(C)c1,inhibition,[1],32.5% (active)
COc1ccc(CCNC(=O)/C(C#N)=C2\N=C(NC(=O)c3cccs3)c3ccccc32)cc1,inhibition,[1],1.79% (inactive)
CN(C)c1ccc(C(CC(=O)O)C(=O)O)cc1 (stereo not given),inhibition,[1],2.46% (inactive)
COc1ccccc1N1CCN(C(=O)c2cc(-c3ccc(Cl)c(Cl)c3)on2)CC1,inhibition,[1],2.74% (inactive)
CCOC(=O)C1=C(C)NC(=S)NC1c1cccs1 (stereo not given),inhibition,[1],-5% (inactive)
COc1ccc(CCCc2nnc(SCc3nc4ccccc4c(=O)[nH]3)n2C)cc1,inhibition,[1],31.9% (active)
CCCc1nc(NCc2ccc3c(c2)OCO3)c2nnn(Cc3ccccc3Cl)c2n1,inhibition,[1],-16.2% (inactive)
CC(=O)c1sc(NC(=O)c2ccc(C)cc2)nc1C,inhibition,[1],-4.42% (inactive)
CCOC(=O)Cn1c(N)c(C(=O)OC)sc1=S,inhibition,[1],0.02% (inactive)
CN(CC(=O)Nc1ccc(S(=O)(=O)N2CCCC2)cc1)Cc1ccc(Cl)c(Cl)c1,inhibition,[1],-4.82% (inactive)
CC(=O)c1cc(C#N)c(SCC(=O)C(C)(C)C)nc1C,inhibition,[1],-12.4% (inactive)
CCCCCC(=O)NC(=S)NNC(=O)c1ccc([N+](=O)[O-])cc1,inhibition,[1],-18% (inactive)
O=C(CN1CCN(S(=O)(=O)/C=C/c2ccccc2)CC1)Nc1ccc(N2CCOCC2)cc1,inhibition,[1],-11% (inactive)
Cc1cc(C)c2nc(SCC(=O)N(C)C3CCS(=O)(=O)C3)cc(C)c2c1 (stereo not given),inhibition,[1],-6.1% (inactive)
Cc1c(Cl)cccc1NC(=S)NCc1ccc2c(c1)OCO2,inhibition,[1],-9.04% (inactive)
CCC(C)NCCOCCOc1ccc(Br)cc1C (stereo not given),inhibition,[1],-28.9% (inactive)
CCOC(=O)c1sc(=S)n(-c2cccc(OC)c2)c1N,inhibition,[1],0.93% (inactive)
